Experimental data taken from PubChem BioAssay (NCI).
This is part of a sample that, as a whole, favours compounds with a hit. Of some 79,000 tested, about 15% had one in any assay. Rule as the data show it: active = growth inhibition above about 70%; inactive = the rest.

How the values were obtained:
[1] = NCI Yeast Anticancer Drug Screen. Data for the rad50 strain (AID 155);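 also: 0% = growth of vehicle-only cultures of the same strain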; settings: S. cerevisiae rad50 strain growth inhibition; at 50.0 µM; hits give high values
How it was run: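 DNA repair mutant yeast, compound exposure, growth read-out; inhibition is taken relative to vehicle.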

[2] = NCI Yeast Anticancer Drug Screen. Data for the mec2-1 strain (AID 157); settings: S. cerevisiae mec2-1 strain, at 50.0 µM, hits give high values
How it was run: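 Growth inhibition is read against vehicle-treated controls after compound exposure of the mec2-1 yeast strain, which is defective in DNA damage repair or cell cycle control.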

[3] = NCI Yeast Anticancer Drug Screen. Data for the sgs1 mgt1 strain (AID 161);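 also: 0% = growth of cultures given vehicle only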; settings: S. cerevisiae sgs1 mgt1 strain, at 50.0 µM, hits give high values
How it was run: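 Compounds are added to genetically altered yeast, and growth is compared with cultures given vehicle alone to give percent inhibition.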

[4] = NCI Yeast Anticancer Drug Screen. Data for the cln2 rad14 strain (AID 165);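 also: 0% = growth equal to vehicle treated cultures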; settings: S. cerevisiae cln2 rad14 strain, at 50.0 µM, hits give high values
How it was run: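 Growth inhibition, relative to vehicle-treated controls, is the read-out. The test organism is a yeast strain with defined genetic alterations, cln2 rad14.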

[5] = NCI Yeast Anticancer Drug Screen. Data for the bub3 strain (AID 167); settings: S. cerevisiae bub3 mutant strain, at 50.0 µM, hits give high values
How it was run: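 In this screen, a yeast mutant lacking normal mitotic checkpoint function is challenged with compound. Relative growth versus vehicle gives the inhibition value.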

[6] = NCI Yeast Anticancer Drug Screen. Data for the mlh1 rad18 strain (AID 175); settings: S. cerevisiae mlh1 rad18 strain growth inhibition; at 50.0 µM; hits give high values
How it was run: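 Cells of a genetically altered yeast strain, deficient in DNA damage repair, were treated with compound. Their growth was then compared with that of vehicle-treated cultures to give inhibition.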

Measured: growth inhibition

Cc1cccc(CC(O)c2ccc(C=O)cc2)n1 (configuration not stated)
inactive: [1] 20.6% | [2] 14.7% | [3] 6.75% | [4] 5.65% | [5] 14.4% | [6] 37.5%

Cc1cc(CC(O)(c2ccccc2)c2ccccc2)nc2[nH]c(=O)ccc12
inactive: [1] 0.7% | [2] -6.7% | [3] -1.05% | [4] 44.9% | [5] 6.95% | [6] -1.35%

CCCCCCCCCCCCCCCCC(C)=O
inactive: [1] 2.2% | [2] 20.6% | [3] 5% | [4] -16.6% | [5] 21.9% | [6] -11.7%

O=S(=O)(Nc1ccc(C(F)(F)F)cc1)c1ccc(F)cc1
inactive: [1] -5.7% | [2] 7.35% | [3] 26% | [4] 15.9% | [5] -0.95% | [6] 28.1%

CCCC(C)(C#N)c1ccc(OC)cc1 (configuration not stated)
inactive: [1] 33.8% | [2] 13.2% | [3] 31.6% | [4] 1.65% | [5] 32.4% | [6] -11.8%

Oc1ccccc1-n1nc2ccc3nonc3c2n1
inactive: [1] -16.8% | [2] -61.1% | [3] -38.9% | [4] -35.9% | [5] -1% | [6] -40.5%

Nc1cccc(=O)[nH]1
inactive: [1] 6.3% | [2] -10.2% | [3] -0.05% | [4] 3.7% | [5] 9.45% | [6] -3.85%

COc1ccccc1C(=O)O
inactive: [1] -7.45% | [2] -16.8% | [3] -9.4% | [4] -1.75% | [5] -7.35% | [6] -5%

CCCC1SCC(C)(C)NC1=O (configuration not stated)
inactive: [1] 4.85% | [2] 3.25% | [3] -1.9% | [4] -18.4% | [5] 7.05% | [6] -2.4%

NCC(=O)N1CCCC1C(=O)O (configuration not stated)
inactive: [1] -9.8% | [2] -6.3% | [3] -0.7% | [4] -24.4% | [5] 0.05% | [6] -6.2%

c1ccc(COc2ccc(CC3SCCCS3)cc2)cc1
inactive: [1] -30.5% | [2] -35.8% | [3] -10.4% | [4] 24.9% | [5] 16.6% | [6] -7.5%

CC(=O)Nc1ccc2nc(N)sc2c1
inactive: [1] 13% | [2] 5.55% | [3] -16.1% | [4] -3.65% | [5] 3.8% | [6] 6.6%

O=c1[nH]c2cc(Cl)ccc2nc1/C(=N\O)C(O)c1ccc(Cl)cc1Cl (configuration not stated)
inactive: [1] -9.9% | [2] -24.4% | [3] -0.35% | [4] 20.6% | [5] -5.6% | [6] -13.2%

Cc1nn(C(=O)c2cccnc2)c(-c2ccccc2)c1N=Nc1ccc(S(=O)(=O)Nc2ncccn2)cc1
inactive: [1] 23.7% | [2] 18.4% | [3] 31.4% | [4] 33% | [5] 0.7% | [6] 42.5%

CC(C)CC(=O)OC1CCCCC1C1CCCCC1 (configuration not stated)
inactive: [1] -2.1% | [2] -6.35% | [3] 12.3% | [4] 7.25% | [5] 13.4% | [6] -4%

CC(C)(C)c1ccc(Oc2nc(Oc3ccc(C(C)(C)C)cc3)nc(Oc3ccc(C(C)(C)C)cc3)n2)cc1
inactive: [1] 19.6% | [2] 10.8% | [3] 10.6% | [4] 3.8% | [5] -1.85% | [6] 11.2%

O=C1OC(=O)c2c1cccc2[N+](=O)[O-]
inactive: [1] -7.55% | [2] 0% | [3] -2.6% | [4] -14.4% | [5] -5.2% | [6] 2.7%

CSC(=S)N/N=C(\c1ccccc1)c1ccccn1
inactive: [1] 0.3% | [2] 13.2% | [3] 0.85% | [4] 10.4% | [5] 21.2% | [6] 5.75%

O=C(O)c1ccc(B(O)O)cc1[N+](=O)[O-]
inactive: [1] 11.8% | [2] 4.75% | [3] 7.35% | [4] 8.7% | [5] 34.9% | [6] 5.15%

CCOC(=O)C(=O)OCC
inactive: [1] 24.9% | [2] -1.05% | [3] -19.1% | [4] -3.7% | [5] 29.8% | [6] 13.8%

CN(CCO)CC(O)Cn1cnc2c(N)ncnc21 (configuration not stated)
inactive: [1] -12.5% | [2] -17.8% | [3] -31.5% | [4] 10.7% | [5] -19.4% | [6] 19.8%

O=C1OCc2c1cc1cc3c(cc1c2-c1ccc2c(c1)OCO2)OCO3
inactive: [1] 2.1% | [2] -36.1% | [3] 3.4% | [4] 4.8% | [5] -19.2% | [6] 3.85%

O=C1C=C(c2ccccc2)CSC1
inactive: [1] 3.7% | [2] -10.1% | [3] -9.45% | [4] -79.3% | [5] -8.75% | [6] -4.85%

Cc1c(N2CCCC2)cc2c(c1-n1cccc1)C(C)(C)CC2(C)C
inactive: [1] -21% | [2] -14.2% | [3] 1.55% | [4] 16.3% | [5] 6.7% | [6] 2.8%

O=C(OCC(OC(=O)c1ccccc1)C(OC(=O)c1ccccc1)C(COC(=O)c1ccccc1)OC(=O)c1ccccc1)c1ccccc1 (configuration not stated)
inactive: [1] 67% | [2] 26.1% | [3] 56.9% | [4] 0.2% | [5] 16.4% | [6] 52.4%

O=C(O)c1cc(C(=O)O)cc(S(=O)(=O)N2CCOCC2)c1
inactive: [1] -2.1% | [2] 3.25% | [3] -3.8% | [4] -37.8% | [5] 6.05% | [6] -16.2%

CCOC(=O)c1ccc(-n2nc3nc(N)[nH]c(=O)c3n2)cc1
inactive: [1] -17.8% | [2] -21.2% | [3] -4.35% | [4] -4.15% | [5] -52.9% | [6] -34.4%

Cc1c[n+]([O-])cc(C)c1N=Nc1ccc(N(C)C)cc1
inactive: [1] 2.55% | [2] -7.7% | [3] -7.95% | [4] 11.1% | [5] 11.9% | [6] 18.2%

CCCCCC1OC1CC1OC1CCCCCCCC(=O)O (configuration not stated)
inactive: [1] -5.5% | [2] -21.1% | [3] -3.85% | [4] -14.8% | [5] -12.8% | [6] -13.4%

c1ccc2cc3c(cc2c1)[nH]c1ccccc13
inactive: [1] -10.7% | [2] -26.4% | [3] -0.85% | [4] -3.1% | [5] -25.4% | [6] 14.8%

CC(C)SCC(N)C(=O)O (configuration not stated)
inactive: [1] -17.8% | [2] -10.7% | [3] -2.65% | [4] -15% | [5] -11.8% | [6] -15.8%

COC(=O)/C(=N\NC(N)=O)C(C#N)c1ccccc1 (configuration not stated)
inactive: [1] -12.5% | [2] -1.85% | [3] -5.75% | [4] -29.9% | [5] 6.7% | [6] -4.8%

COC(=O)c1sc(N2CCCC2)nc1N
inactive: [1] -4.95% | [2] 9.95% | [3] 6.4% | [4] -1.3% | [5] 11.4% | [6] -1.85%

Cc1cccc(C(=O)NCC(=O)O)c1
inactive: [1] -13.8% | [2] -3.7% | [3] -9.9% | [4] -85.5% | [5] 4.5% | [6] -9.7%

CCCCC(=O)N/N=C\c1cc(Cl)ccc1[N+](=O)[O-]
inactive: [1] 17.6% | [2] 1.6% | [3] -6.65% | [4] 33.2% | [5] 7.7% | [6] 1.05%

Cc1ccccc1C(=O)Oc1ccccc1Cl
inactive: [1] 12% | [2] 17.7% | [3] -6.2% | [4] 4.25% | [5] 13.2% | [6] 11.3%

Cc1cc2nc(CC(O)c3nc4cc(C)c(C)cc4[nH]3)[nH]c2cc1C (configuration not stated)
inactive: [1] 6.9% | [2] -12.9% | [3] -5.1% | [4] 5.1% | [5] -4.9% | [6] 5.8%

CCC(=O)Nc1cccc([N+](=O)[O-])c1OC
inactive: [1] -5.35% | [2] 23.4% | [3] -7.45% | [4] -52.2% | [5] 9.15% | [6] -15.2%

CC(=O)NC1=CC(=O)c2cc(C)cc(O)c2C1=O
inactive: [1] 23.3% | [2] 21.9% | [3] 20.1% | [4] 16.2% | [5] 28.1% | [6] -14.6%

Cc1cc2c(cc1C)[n+](=O)c(C(=O)CC(=O)C(=O)Nc1ccccc1C(C)C)c(C)n2[O-]
inactive: [1] -26.4% | [2] -4.75% | [3] -51.6% | [4] 13.1% | [5] -14.4% | [6] -33.6%

Cc1ccc(N)c(C#N)c1
inactive: [1] -11.8% | [2] 11.7% | [3] -5.7% | [4] 1% | [5] -5% | [6] 4.65%

CN(C)c1ccc(C(Cc2ccccc2)C2NC(=S)NC2=O)cc1 (configuration not stated)
inactive: [1] -6% | [2] -34.5% | [3] 11.2% | [4] 11.3% | [5] 7.7% | [6] -40.5%
